Drawing on PubChem BioAssay (NCATS), this text covers viability (% of control), viability, % of control and Potency for 49 compounds.

“And” between values parts separate entries of the source, which are not always exact repeats. Identical values can stand only once. Inconclusive results are not listed. Values without a mark were called inactive. The source made the active and inactive calls. Calls follow the shape of the dose curve; as a rule, active = well fitted cell-killing curve with a large enough effect; inconclusive = small, poorly fitted or top-dose-only effect, or effect the other way; inactive = no such curve, though single readings can be large or run the other way.

Assay [1] in a line: Viability qHTS for spleen associated tyrosine kinase inhibitor (SYKi) naive MV4-11 cells (AID 1963823). Also: nearly all actives have a fitted effect of over 40% in size. As to conditions: MV4-11 AML viability, CellTiter-Glo luminescence, 72 h; series mostly up to 45 µM. The essentials: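 Read-out: CellTiter-Glo luminescence. Exposure: 72 hr, 37 C, 5% CO2, 95% humidity. Cells: MV4-11 without SYK inhibitor history, 500/well, qHTS format.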
On the technique in general: Quantitative high-throughput screening tests each substance at several concentrations.

Assay [2] is described as follows: Viability qHTS for spleen associated tyrosine kinase inhibitor (SYKi) drug resistant MV4-11 cells (AID 1963824). Also: nearly all actives have a fitted effect of over 35% in size. To be noted: SYKi-resistant MV4-11 viability, CellTiter-Glo, 72 h; series mostly up to 45 µM. The method, boiled down: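 CellTiter-Glo luminescence, read 10 min after reagent addition, reports viability after a 72 hr compound exposure. Cells are an MV4-11 line made resistant to SYK inhibition, seeded at 500 per well onto compound-containing plates.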
Potency is read from the fitted curve at half-maximal effect.

As to `C[C@@H]1O[C@@H](O[C@H]2[C@H](OC(=O)[C@]34CCC(C)(C)C[C@H]3C3=CCC5[C@@]6(C)C[C@@H](O)[C@@H](O)[C@@](C)(CO)C6[C@H](O)C[C@@]5(C)[C@]3(C)CC4)OC[C@H](O)[C@@H]2O)[C@H](O)[C@H](O)[C@H]1O[C@@H]1OC[C@@H](O)[C@H](O[C@H]2O[C@H](C)[C@@H](O)[C@H](O)[C@@H]2O)[C@H]1O` (stereo partly drawn), the viability (% of control) in assay [1] is 80.2% [at 9.25 µM]. For the same compound, the viability, % of control in assay [2] is 77.9% [at 9.25 µM].
Consider `CCNC(=O)Nc1ccc(-c2nc3c(c(N4CCOC[C@H]4C)n2)CCN(C2COC2)C3)cc1`, for which the Potency is 0.461 µM (active) in assay [1] and 0.82 µM (active) in assay [2].
For `COc1cc(C(C)C)c(Oc2cnc(N)nc2N)cc1I`, in that order: 10.3 µM (active) and 10.3 µM (active).
As to `NC(=O)c1cccc(-c2cc(O)cc(OC(=O)NC3CCCCC3)c2)c1`, the Potency result in assay [1] and in assay [2] was “inactive” throughout.
As for `CCO[C@@H]1O[C@H](C(COCc2ccccc2)OCc2ccccc2)[C@H](OCc2ccccc2)[C@H]1O` (stereo partly drawn), the Potency is 15 µM (active) in assay [1] and 11.9 µM (active) in assay [2].
For `CC1CCC2(C(=O)O)CCC3(C)C(=CCC4C5(C)CCC(OC(=O)/C=C/c6ccccc6)C(C)(C)C5CCC43C)C2C1C` (stereo not drawn), in that order: “inactive” and “inactive”.
On the same counts, the results for `CC(C)C(=O)OC[C@H]1O[C@@H](n2ccc(N)nc2=O)[C@](C)(F)[C@@H]1OC(=O)C(C)C` are “inactive” and “inactive”.
For `CC1=CC(=O)C(=C(C)C)CC2C(C)(O)CCC12O` (stereo not drawn), in that order: “inactive” and “inactive”.
Regarding `C[C@H]1[C@H](C)CC[C@]2(C(=O)O)CC[C@]3(C)C(=CCC4[C@@]5(C)C[C@@H](O)[C@H](O)C(C)(C)C5CC[C@]43C)[C@H]12` (stereo partly drawn), the Potency entry in assay [1] and in assay [2] was “inactive” in each case.
As for `COc1cc(-c2ncn(/C=C\C(=O)OC(C)C)n2)cc(C(F)(F)F)c1`, the Potency was 0.103 µM (active) in assay [1] and 0.164 µM (active) in assay [2].
For `C[C@@H]1O[C@@H](O[C@H]2[C@H](Oc3cc(O)c(C(=O)CCc4ccc(O)cc4)c(O)c3)O[C@H](CO)[C@@H](O)[C@@H]2O)[C@H](O)[C@H](O)[C@H]1O`, in that order: “inactive” and “inactive”.
For `C=C[C@@]1(C)CC(=O)C2[C@](C)(O1)[C@@H](OC(C)=O)[C@@H](O)[C@H]1C(C)(C)CCC[C@]21C` (stereo partly drawn), in assay [1], the viability (% of control) was 97.8% [at 9.25 µM]. Besides, the viability, % of control in assay [2] was 89.7% [at 9.25 µM].
As for `CN(C)CC/C=C1\c2ccccc2COc2ccccc21`, the Potency result in assay [1] and in assay [2] was “inactive” throughout.
Consider `CC(C)=CCC/C(C)=C/CO[C@@H]1O[C@H](CO[C@@H]2O[C@@H](CO)[C@H](O)[C@H]2O)[C@@H](O)[C@H](O)[C@H]1O`, for which the Potency result in assay [1] and in assay [2] was “inactive” throughout.
For the compound `Nc1ncnc2c1c(-c1ccc(Oc3ccccc3)cc1)nn2[C@@H]1CCCNC1`, the results for the Potency in assay [1] and in assay [2] were 0.206 µM (active) and 0.259 µM (active), respectively.
On the same counts, the results for `O=C1CC[C@@H](C(=O)N2CSC[C@H]2C(=O)O)N1` are “inactive” and “inactive”.
As for `Cc1cn2c(n1)Cc1ccc(Cl)cc1C(c1ccc(N)cc1)=N2`, the Potency in assay [1] is 14.6 µM (active); in assay [2], 18.4 µM (active).
Consider `CC(O)CCC1C(CO[C@@H]2O[C@H](CO)[C@@H](O)[C@H](O)[C@H]2O)CC(O)CC1(C)C` (stereo partly drawn), for which the Potency result in assay [1] and in assay [2] was “inactive” in each case.
For the compound `CCc1ccc2nc(Nc3cc(Cc4ccccc4)nc(NC4CCC(O)CC4)n3)sc2c1` (stereo not drawn), the Potency in assay [1] is 8.33 µM (active); in assay [2], 6.61 µM (active).
Regarding `C[C@@H]1O[C@@H](O[C@H]2[C@H](O)[C@@H](C(=O)O)O[C@@H](O[C@H]3CC[C@@]4(C)C(CC[C@]5(C)C4CC=C4C6CC(C)(C)CC[C@]6(C(=O)O)CC[C@]45C)C3(C)C)[C@@H]2O[C@@H]2O[C@H](CO)[C@@H](O)[C@H](O)[C@H]2O)[C@H](O)[C@H](O)[C@H]1O` (stereo partly drawn), in assay [1], the viability (% of control) was 72.6% [at 9.25 µM]. Also, the viability, % of control in assay [2] is 81.7% [at 9.25 µM].
Turning to `CC1(C)CC[C@]2(C(=O)O[C@@H]3O[C@H](CO)[C@@H](O)[C@H](O)[C@H]3O)CC[C@]3(C)C(=CCC4[C@@]5(C)C[C@@H](O)[C@H](O)C(C)(C)C5[C@H](O)C[C@]43C)[C@@H]2[C@@H]1O` (stereo partly drawn), the Potency entry in assay [1] and in assay [2] was “inactive” in each case.
In the case of `CC(C)=CCC(O)[C@](C)(O)C1[C@H](O)C[C@@]2(C)C3CC=C4C(C[C@H](O)[C@@H](O[C@@H]5O[C@H](CO)[C@@H](O)[C@H](O)[C@H]5O)C4(C)C)[C@]3(C)C(=O)C[C@]12C` (stereo partly drawn), the Potency result in assay [1] and in assay [2] was “inactive” throughout.
Regarding `O=c1cc(NCCCN[C@@H]2CCOc3c(Br)cc(Br)cc32)[nH]c2ccsc12`, the values for the Potency in assay [1] and in assay [2] were 10.3 µM (active) and 7.31 µM (active), respectively.
In the case of `COc1cc(O[C@@H]2O[C@H](CO)[C@@H](O)[C@H](O)[C@H]2O)c(CCC(=O)OC[C@H]2O[C@@H](Oc3cc(OC)c(C4OC(=O)C(C)(O)C4O)cc3CCC(=O)O)[C@H](O)[C@@H](O)[C@@H]2O)cc1C1OC(=O)C(C)(O)C1O` (stereo partly drawn), in assay [1], the viability (% of control) is 77% [at 9.25 µM]. Besides, the viability, % of control in assay [2] was 81.1% [at 9.25 µM].
In the case of `CC(=O)N1CCN(C(=O)Cc2ccc(Nc3ncc(F)c(Nc4ccc(C(=O)Nc5ccccc5Cl)cc4)n3)cc2)CC1`, the Potency in assay [1] and in assay [2] was 0.517 µM (active) each time.
For `O=C(OCC(O)CO[C@@H]1O[C@H](C(=O)O)[C@@H](O)[C@H](O)[C@H]1O)c1ccccc1` (stereo partly drawn), the Potency entry in assay [1] and in assay [2] was “inactive” throughout.
Take `O=C(NCc1nc2ccccc2c(=O)n1-c1ccc(F)cc1)Nc1ccc(Cl)c(C(F)(F)F)c1`: the Potency in assay [1] was 23.1 µM (active); in assay [2] it was 20.6 µM (active).
For `O=C(Nc1nc2ccccc2n1CCc1ccccc1)c1ccccc1`, in that order: “inactive” and “inactive”.
On the same counts, the results for `Cc1cccc(Nc2cc(Cl)nc(SCC(=O)O)n2)c1C` are “inactive” and “inactive”.
Turning to `CCCCc1nc(C)c(CC(=S)N(C)C)c(=O)n1Cc1ccc(-c2ccccc2-c2nn[nH]n2)cc1`, the Potency entry in assay [1] and in assay [2] was “inactive” throughout.
`CC1(C)CC[C@]2(C(=O)O[C@@H]3O[C@H](CO[C@@H]4O[C@H](CO)[C@@H](O)[C@H](O)[C@H]4O)[C@@H](O)[C@H](O[C@@H]4O[C@H](CO)[C@@H](O)[C@H](O)[C@H]4O)[C@H]3O)CC[C@]3(C)C(=CCC4[C@@]5(C)CC[C@H](O[C@@H]6OC[C@@H](O)[C@H](O)[C@H]6O)[C@@](C)(C(=O)O)C5CC[C@]43C)[C@@H]2C1` (stereo partly drawn): the viability (% of control) in assay [1] is 83.1% [at 9.25 µM]. Besides, in assay [2], the viability, % of control is 108% [at 9.25 µM].
For the compound `CC1=CC(=O)CC(C)(C)C1CO[C@@H]1O[C@H](CO)[C@@H](O)[C@H](O)[C@H]1O` (stereo partly drawn), the Potency result in assay [1] and in assay [2] was “inactive” in each case.
Take `C[C@H]1[C@@H](O)[C@H](O)C2[C@]3(C)C([C@@H](O)[C@H]4OC(=O)[C@@H]1[C@@]24C)[C@](C)(O)C=C[C@H]3O[C@@H]1O[C@H](CO)[C@@H](O)[C@H](O)[C@H]1O` (stereo partly drawn): the Potency result in assay [1] and in assay [2] was “inactive” throughout.
Consider `C[C@@H]1O[C@@H](O[C@H]2[C@H](OC(=O)[C@]34CCC(C)(C)C[C@H]3C3=CCC5[C@@]6(C)CC[C@H](O[C@@H]7O[C@H](CO[C@@H]8OC[C@H](O)[C@H](O)[C@H]8O)[C@@H](O)[C@H](O)[C@H]7O)C(C)(C)C6CC[C@@]5(C)[C@]3(C)C[C@H]4O)OC[C@@H](O)[C@@H]2O)[C@H](O)[C@H](O[C@@H]2OC[C@](O)(CO)[C@H]2O)[C@H]1O[C@@H]1OC[C@H](O)[C@H](O[C@@H]2OC[C@@H](O)[C@H](O)[C@H]2O)[C@H]1O` (stereo partly drawn), for which, in assay [1], the viability (% of control) is 88.4% [at 9.25 µM]. In assay [2], the viability, % of control was 88.4% [at 9.25 µM].
In the case of `Cc1ccc(Cc2c(C)nc3nc(SCC(=O)NCCN4CCNCC4)nn3c2C)cc1`, the Potency result in assay [1] and in assay [2] was “inactive” in each case.
As for `CC1OC(OC2C(C)OC(OC3C(O)C(CO)OC(O[C@H]4CC[C@@]5(C)C(CC[C@]6(C)C5CC=C5C7[C@@H](C)[C@H](C)CC[C@]7(C(=O)O)CC[C@]56C(=O)O)C4(C)C)C3O)C(O)C2O)C(O)C(O)C1O` (stereo partly drawn), the viability (% of control) in assay [1] was 75.5% [at 9.25 µM]. Also, the viability, % of control in assay [2] is 78.3% [at 9.25 µM].
Regarding `COC(=O)[C@@H]1C2CC3c4[nH]c5ccccc5c4CCN3CC2CC[C@@H]1O` (stereo partly drawn), the Potency result in assay [1] and in assay [2] was “inactive” in each case.
As to `COc1cc(C)c(C(=O)O[C@H]2[C@@H](O)[C@H](n3ccc(=O)[nH]c3=O)O[C@@H]2CO)c(OC)c1`, the Potency result in assay [1] and in assay [2] was “inactive” in each case.
In the case of `COc1cc2c(NC3CCN(C(C)C)CC3)nc(N3CCC(F)(F)CC3)nc2cc1OCCCN1CCCC1`, the Potency is 5.17 µM (active) in assay [1] and 2.91 µM (active) in assay [2].
For `CC1CC[C@]2(C(=O)O)CC[C@]3(C(=O)O)C(=CCC4[C@@]5(C)CC[C@H](OC6OC(C)C(O)C(OC7OC(CO)C(O)C(O)C7O)C6O)C(C)(C)C5CC[C@]43C)C2C1C` (stereo partly drawn), in that order: “inactive” and “inactive”.
For `CC(C)Oc1ccc(C(=O)NC(CNC(=O)CN(C)C)Cc2ccc(-c3cn4cccc(C(C)O)c4n3)cc2)cc1Cl` (stereo not drawn), in that order: 0.13 µM (active) and 0.082 µM (active).
For `Cc1ncc([N+](=O)[O-])n1C[C@H](O)CN1CCOCC1`, in that order: “inactive” and “inactive”.
`CN(CCc1ccc(Nc2ncc(-c3cccnc3)s2)cc1)Cc1ccccc1`: the Potency in assay [1] is 0.366 µM (active); in assay [2], 0.651 µM (active).
For `CC(C)(C)c1ccc(S(=O)(=O)Nc2ccc(-n3ccnc3)cc2)cc1`, in that order: 10.3 µM (active) and 10.3 µM (active).
On the same counts, the results for `CC#CC(=O)N1CC[C@@H](n2c(=O)n(-c3ccc(Oc4ccccc4)cc3)c3c(N)ncnc32)C1` are 7.42 µM (active) and 8.33 µM (active).
On the same counts, the results for `C/C(=N\N=C(N)N)c1cc(NC(=O)CCCCCCCCC(=O)Nc2cc(/C(C)=N/N=C(N)N)cc(/C(C)=N/N=C(N)N)c2)cc(/C(C)=N/N=C(N)N)c1` are 18.4 µM (active) and 9.2 µM (active).
With `NC(=O)NCCCC(NC(=O)Cc1ccccc1)C(=O)O` (stereo not drawn), the Potency result in assay [1] and in assay [2] was “inactive” each time.
For the compound `COc1ccc(CN2CCN(C(c3ccc(F)cc3)c3ccc(F)cc3)CC2)c(OC)c1OC`, the Potency in assay [1] was 15 µM (active) and 14.6 µM (active); in assay [2], 21.1 µM (active) and 16.4 µM (active).
As for `COc1cc2nc(N3CCCC3)nc(NCCCCCN3CCCC3)c2cc1OC`, the results for the Potency in assay [1] and in assay [2] were 1.3 µM (active) and 2.59 µM (active), respectively.
